In PubChem BioAssay AID1159580 (chemical genetic matrix, 2015):
“And” between values parts separate entries of the source, which are not always exact repeats. Identical values can stand only once. The campaign covered roughly 5,500 compounds. About 2,000 (36%) were called active. Inconclusive results (about 18%) are left out. Rule as the data show it: active = normalized growth mostly below about 0.91 (no sharp cut-off); inconclusive = no clear call, values can overlap the other calls; inactive = mostly above about 0.92. This is one part of the list.

Assay: chemical genetic growth profiling, strain panel (AID 1159580);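 also: tested at 20 µM; growth read once vehicle control cultures reached saturation at 30 °C; 1 = growth at the plate median or of vehicle wells; lower values mean less growth of the strain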
Details: S. cerevisiae deletion strains, growth OD
[1] = locus YAL013W, strain DEP1, active compounds read low
[2] = locus YAL040C, strain CLN3, active compounds read low
[3] = locus YCL061C, strain MRC1 (second series), active compounds read low
[4] = locus YDR363W, strain ESC2, active compounds read low
[5] = locus YER002W, strain NOP16, active compounds read low
[6] = locus YGR078C, strain PAC10, active compounds read low
[7] = locus YJR075W, strain HOC1, active compounds read low
[8] = locus YMR307W, strain GAS1, active compounds read low
[9] = locus YNL175C, strain NOP13, active compounds read low
[10] = locus YNL197C, strain WHI3, active compounds read low
[11] = locus YNL224C, strain SQS1, active compounds read low
[12] = locus YNL322C, strain KRE1, active compounds read low
[13] = locus YOR083W, strain WHI5 (second series), active compounds read low
[14] = locus YPL055C, strain LGE1, active compounds read low
[15] = locus YPL241C, strain CIN2, active compounds read low

Measured: normalized growth

CN1CCc2cc(O)cc3c2[C@H]1Cc1ccc(O)c(O)c1-3
inactive: [2] 1.06 | [4] 0.927 | [5] 1 | [6] 0.946 | locus YNL153C, strain GIM3, active compounds read low 0.902 | [9] 0.994 | [10] 1.02 | [11] 1.03 | [13] 0.912
active: [1] 0.844 | [3] 0.794 | [7] 0.492 | [8] 0.798 | [12] 0.786 | [14] 0.575 | [15] 0.876

COc1ccc2c(c1O)-c1cccc3c1[C@@H](C2)N(C)CC3
inactive: [1] 0.986 | [2] 0.995 | [3] 1.01 | [4] 0.994 | [5] 1.01 | [6] 1.05 | locus YGR229C, strain SMI1, active compounds read low 1.02 | [7] 1 | locus YMR263W, strain SAP30, active compounds read low 0.994 | [8] 1.02 | locus YNL128W, strain TEP1, active compounds read low 1.01 | [9] 1.02 | [10] 1.02 | [11] 1.01 | [12] 0.985 | [13] 0.972 | [14] 0.989 | [15] 1.01

COc1ccc2c(c1O)-c1c(OC)c(OC)cc3c1[C@H](C2)N(C)CC3
inactive: locus YAL021C, strain ccr4, active compounds read low 0.926 | locus YAL026C, strain drs2, active compounds read low 0.985 | locus YAL030W, strain snc1, active compounds read low 0.989 | locus YBL061C, strain skt5, active compounds read low 0.99 | locus YBR009C, strain hhf1, active compounds read low 1.01 | locus YBR021W, strain FUR4, active compounds read low 1.02 | locus YBR023C, strain chs3, active compounds read low 0.988 | locus YBR171W, strain sec66, active compounds read low 0.976 | locus YBR229C, strain ROT2, active compounds read low 1 | locus YBR231C, strain swc5, active compounds read low 0.991 | locus YBR279W, strain paf1, active compounds read low 0.978 | locus YCL011C, strain gbp2, active compounds read low 0.979 | locus YCL016C, strain dcc1, active compounds read low 0.983 | locus YCL029C, strain bik1, active compounds read low 1.04 | locus YCL061C, strain MRC1, active compounds read low 0.979 | locus YCL069W, strain vba3, active compounds read low 0.981 | locus YCR088W, strain abp1, active compounds read low 0.975 | locus YDL005C, strain med2, active compounds read low 0.982 | locus YDL035C, strain GPR1, active compounds read low 1.06 | locus YDL040C, strain nat1, active compounds read low 0.982 | locus YDL074C, strain BRE1, active compounds read low 1.1 | locus YDL101C, strain DUN1, active compounds read low 1.02 | locus YDL185W, strain tfp1, active compounds read low 1.03 | locus YDL192W, strain arf1, active compounds read low 1.03 | locus YDR001C, strain nth1, active compounds read low 0.982 | locus YDR069C, strain doa4, active compounds read low 0.989 | locus YDR101C, strain arx1, active compounds read low 1.03 | locus YDR137W, strain rgp1, active compounds read low 0.983 | locus YDR150W, strain NUM1, active compounds read low 1.01 | locus YDR159W, strain sac3, active compounds read low 1 | locus YDR162C, strain NBP2, active compounds read low 1.01 | locus YDR195W, strain ref2 0.991 | locus YDR297W, strain sur2, active compounds read low 0.974 | locus YDR318W, strain mcm21, active compounds read low 1.01 | locus YDR334W, strain swr1, active compounds read low 0.951 | locus YDR335W, strain msn5, active compounds read low 0.977 | locus YDR388W, active compounds read low 1.02 | locus YDR392W, strain spt3, active compounds read low 0.931 | locus YDR502C, strain sam2, active compounds read low 1.01 | locus YEL003W, strain gim4, active compounds read low 0.982 | locus YEL037C, strain rad23, active compounds read low 0.988 | locus YEL061C, strain CIN8 (second series), active compounds read low 0.987 | locus YEL061C, strain CIN8, active compounds read low 1.02 | locus YER015W, strain faa2, active compounds read low 0.991 | locus YER016W, strain bim1, active compounds read low 0.985 | locus YER110C, active compounds read low 1.01 | locus YER111C, strain swi4, active compounds read low 0.995 | locus YER155C, strain BEM2 (second series), active compounds read low 1.01 | locus YER155C, strain BEM2, active compounds read low 1 | locus YER167W, strain BCK2, active compounds read low 1.02 | locus YFR010W, strain ubp6, active compounds read low 0.987 | locus YGL078C, strain dbp3, active compounds read low 1.02 | locus YGL086W, strain mad1, active compounds read low 1.04 | locus YGL167C, strain pmr1, active compounds read low 0.999 | locus YGL173C, strain kem1, active compounds read low 0.975 | locus YGL227W, strain vid30, active compounds read low 0.989 | locus YGL240W, strain doc1, active compounds read low 0.996 | locus YGL248W, strain PDE1, active compounds read low 1.01 | locus YGL253W, strain hxk2, active compounds read low 1.01 | locus YGR135W, strain pre9, active compounds read low 1 | locus YGR252W, strain gcn5, active compounds read low 0.991 | locus YHR013C, strain ard1, active compounds read low 0.95 | locus YHR027C, strain rpn1, active compounds read low 0.988 | locus YHR030C, strain SLT2, active compounds read low 1.02 and 0.976 | locus YHR079C, strain IRE1 (second series), active compounds read low 1.01 | locus YHR079C, strain IRE1, active compounds read low 0.993 | locus YHR094C, strain hxt1, active compounds read low 1.01 | locus YHR129C, strain ARP1, active compounds read low 1.03 | locus YHR142W, strain chs7, active compounds read low 0.915 | locus YHR200W, strain rpn10, active compounds read low 1.04 | locus YIL066C, strain RNR3, active compounds read low 1.04 | locus YIL073C, strain SPO22, active compounds read low 1.1 | locus YIL125W, strain kgd1, active compounds read low 1.01 | locus YIR030C, strain dcg1, active compounds read low 1.01 | locus YJL092W, strain hpr5, active compounds read low 0.97 | locus YJL095W, strain BCK1 (second series), active compounds read low 0.995 | locus YJL095W, strain BCK1, active compounds read low 1.03 and 1.01 | locus YJL115W, strain asf1, active compounds read low 0.957 | locus YJL129C, strain trk1, active compounds read low 0.959 | locus YJL134W, strain LCB3, active compounds read low 1.01 | locus YJL154C, strain vps35, active compounds read low 0.982 | locus YJL164C, strain tpk1, active compounds read low 0.972 | locus YJL166W, strain qcr8, active compounds read low 0.987 | locus YJL168C, strain set2, active compounds read low 1.03 | locus YJL187C, strain SWE1 (second series), active compounds read low 1.03 | locus YJL187C, strain SWE1, active compounds read low 0.994 | locus YJR043C, strain POL32, active compounds read low 1.03 | locus YJR066W, strain TOR1, active compounds read low 0.947 | locus YKL009W, strain mrt4, active compounds read low 1.12 | locus YKL068W, active compounds read low 1 | locus YKL085W, strain MDH1 (second series), active compounds read low 1.01 | locus YKL085W, strain MDH1, active compounds read low 1.01 | locus YKL160W, strain elf1, active compounds read low 0.965 | locus YKR001C, strain vps1, active compounds read low 1.03 | locus YKR026C, strain gcn3, active compounds read low 0.981 | locus YKR091W, strain srl3, active compounds read low 0.975 | locus YLL001W, strain dnm1, active compounds read low 0.986 | locus YLL026W, active compounds read low 0.989 | locus YLL041C, strain sdh2, active compounds read low 0.975 | locus YLR027C, strain aat2, active compounds read low 0.987 | locus YLR039C, strain RIC1, active compounds read low 1.09 | locus YLR058C, strain SHM2, active compounds read low 1.01 | locus YLR102C, strain apc9, active compounds read low 1.02 | locus YLR113W, strain HOG1, active compounds read low 1 | locus YLR221C, strain rsa3, active compounds read low 0.981 | locus YLR258W, strain gsy2, active compounds read low 0.999 | locus YLR262C, strain YPT6 (second series), active compounds read low 0.972 | locus YLR262C, strain YPT6, active compounds read low 1.1 | locus YLR268W, strain sec22, active compounds read low 1.05 | locus YLR320W, strain mms22, active compounds read low 1.01 | locus YLR330W, strain CHS5, active compounds read low 1.02 | locus YLR342W, strain FKS1 (second series), active compounds read low 1.06 | locus YLR342W, strain FKS1, active compounds read low 0.986 | locus YLR357W, strain rsc2, active compounds read low 1 | locus YLR370C, strain arc18, active compounds read low 0.979 | locus YLR371W, strain rom2, active compounds read low 1.03 | locus YLR384C, strain iki3, active compounds read low 0.996 | locus YLR418C, strain cdc73, active compounds read low 1.02 | locus YML016C, strain PPZ1, active compounds read low 1.01 | locus YML032C, strain rad52, active compounds read low 1.02 | locus YML120C, strain ndi1, active compounds read low 0.966 | locus YML124C, strain tub3, active compounds read low 1 | locus YMR058W, strain fet3, active compounds read low 0.968 | locus YMR078C, strain ctf18, active compounds read low 1.02 | locus YMR125W, strain sto1, active compounds read low 0.99 | locus YMR129W, active compounds read low 1.01 | locus YMR205C, strain PFK2, active compounds read low 1.01 | locus YMR223W, strain ubp8, active compounds read low 0.994 | locus YMR231W, strain pep5, active compounds read low 0.987 | [8] 1.11 | locus YNL067W, strain RPL9B, active compounds read low 1.01 | locus YNL071W, strain lat1, active compounds read low 0.983 | locus YNL183C, strain NPR1, active compounds read low 0.954 | locus YNL209W, strain ssb2, active compounds read low 0.983 | locus YNL233W, strain BNI4, active compounds read low 1.01 | locus YNL248C, strain rpa49, active compounds read low 0.912 | locus YNL250W, strain rad50, active compounds read low 1.01 | locus YNL271C, strain bni1, active compounds read low 1.03 | locus YNL298W, strain CLA4, active compounds read low 1.01 | locus YNL307C, strain MCK1, active compounds read low 1.02 | locus YNL322C, strain KRE1 (second series), active compounds read low 0.974 | [12] 1.02 | locus YNR049C, strain mso1, active compounds read low 0.987 | locus YNR052C, strain pop2, active compounds read low 1.02 | locus YOL006C, strain TOP1, active compounds read low 1.21 | locus YOL012C, strain htz1 1.07 | locus YOL147C, strain pex11, active compounds read low 1.01 | locus YOR001W, strain rrp6, active compounds read low 0.955 | locus YOR061W, strain CKA2, active compounds read low 1.02 | locus YOR069W, strain VPS5, active compounds read low 1.01 | locus YOR070C, strain gyp1, active compounds read low 0.989 | locus YOR080W, strain dia2, active compounds read low 0.999 | locus YOR083W, strain WHI5, active compounds read low 0.943 | locus YOR106W, strain vam3, active compounds read low 0.945 | locus YOR136W, strain idh2, active compounds read low 1.02 | locus YOR144C, strain elg1, active compounds read low 1.01 | locus YOR184W, strain ser1, active compounds read low 1.06 | locus YOR231W, strain MKK1, active compounds read low 1 | locus YOR265W, strain rbl2, active compounds read low 0.984 | locus YOR270C, strain vph1, active compounds read low 0.964 | locus YOR290C, strain snf2, active compounds read low 0.99 | locus YOR316C, strain cot1, active compounds read low 1.04 | locus YPL051W, strain arl3, active compounds read low 0.973 | locus YPL078C, strain atp4, active compounds read low 0.926 | locus YPL106C, strain sse1, active compounds read low 0.972 | locus YPL240C, strain hsp82, active compounds read low 0.976 | [15] 1.01 | locus YPL256C, strain CLN2, active compounds read low 0.973 | locus YPR119W, strain clb2, active compounds read low 1 | locus YPR141C, strain kar3, active compounds read low 1 | locus YPR163C, strain tif3, active compounds read low 1.02 | locus YPR167C, strain met16, active compounds read low 1.04 | strain wtn01, active compounds read low 1.07
